CYP2C19 inh: blocks human cytochrome P450 2C19; P33261; CYP2C19 Supersomes, luciferin-H EGE luminescence, 30 min; inhibition, % at 5 µM; 21% of 96,000 active; AID 778;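 active = CYP2C19 inhibition above a set limit at 5 µM in the primary screen, cut at about 50% in these data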
CYP2C9 inh: human CYP2C9 inhibition; CYP2C9 Supersomes, luciferin-H conversion, luminescence; P11712; inhibition, % at 5 µM; 20% of 96,000 active;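 active = blocking of liver enzyme CYP2C9 beyond about 50% at 5 µM, limit read from the data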
Target sequence (P11712 whole entry, looked up): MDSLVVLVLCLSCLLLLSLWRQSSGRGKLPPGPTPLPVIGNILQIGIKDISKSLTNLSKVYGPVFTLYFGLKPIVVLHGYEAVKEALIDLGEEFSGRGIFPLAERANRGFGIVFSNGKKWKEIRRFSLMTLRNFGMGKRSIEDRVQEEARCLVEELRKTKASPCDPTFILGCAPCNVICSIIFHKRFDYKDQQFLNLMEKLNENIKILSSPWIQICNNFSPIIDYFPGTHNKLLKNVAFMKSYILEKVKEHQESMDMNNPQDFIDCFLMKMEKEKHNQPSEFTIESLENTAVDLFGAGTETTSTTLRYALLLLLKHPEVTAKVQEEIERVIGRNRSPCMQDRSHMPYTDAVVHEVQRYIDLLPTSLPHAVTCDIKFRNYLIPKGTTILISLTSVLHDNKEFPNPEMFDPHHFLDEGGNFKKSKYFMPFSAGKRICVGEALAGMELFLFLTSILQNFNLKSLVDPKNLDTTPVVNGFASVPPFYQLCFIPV
CYP2C19 activ: activators of human cytochrome P450 2C19. P33261. recombinant CYP2C19, luciferin-H EGE luminescence; active compounds read high; 0 = fully inhibited enzyme, 1 = untreated enzyme. activation factor at 5 µM. 96,000 tested, under 10 active;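 active = activation factor of at least 2 at 5 µM in the primary screen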
CYP2C9 activ: activators of human CYP2C9; P11712; recombinant CYP2C9, luciferin-H conversion, luminescence; active compounds read high; factor 1 = untreated enzyme, 0 = blocked; activation factor at 5 µM; 1.4% of 96,000 active; AID 1024;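 active = activation factor of 2 or more for CYP2C9 at a 5 µM dose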
Cav3 T inh: inhibitors of human Cav3.2 T-type calcium channel | O95180 | Cav3.2-expressing cells, Fluo-4 calcium fluorescence FDSS; active compounds read low | B-score at 10 µM | 4% of 100,000 active | AID 449739;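 active = single-dose well whose peak fluorescence ratio is a statistical outlier from its plate by either plate-standardised score or position-corrected B-score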
Pyk2 oligo antag: Pyk2 (human) oligomerization antagonism. Q14289. Q293 cells, Pyk2 FERM NanoBiT luminescence; active compounds read low. z-score (the deposit names both 25 µM and 10 µM). 0.83% of 99,000 active;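 active = Z-score of -3 or lower, scaled per plate to the spread of control and sample wells; inactive = z-score above -3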;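 also: negative z-score means lost luminescence so less FERM oligomerization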
Of the large screens only hits and unclear results are named; the others gave an inactive call. Sampled rows, rich in hits. Any-hit rate of the full collection: about 27%.

COc1cccc(-n2c(Cc3cc(=O)[nH]c(=O)[nH]3)nnc2SCC(=O)N2CCC(C)CC2)c1	none (no result: Cav3 T inh)
CN(C(=O)c1cnc(N2CCN(c3ncccn3)CC2)c2ccccc12)c1ccc(Cl)cc1	CYP2C19 inh 88, CYP2C9 inh 70 (no result: Cav3 T inh)
c1ccc(-c2nnc3sc(-c4csc5c4CCCC5)nn23)cc1	none
Cc1cc(C)cc(C(=O)N(NC(=O)Nc2ccc(Cl)cc2)C(C)(C)C)c1	none
CCN(CC)CCC(=O)Nc1ccc2c(c1)N(C(=O)CN(CC)CC)c1ccccc1CC2	none
CCO[C@@H]1OC(C(=O)Nc2ccccc2)=C[C@H](C2CC2)[C@H]1CCCO	none (no result: CYP2C19 inh, CYP2C9 inh, CYP2C19 activ, CYP2C9 activ, Pyk2 oligo antag)
N#Cc1c(N)nc(SCC(=O)NCc2ccc3c(c2)OCO3)c(C#N)c1-c1cccs1	CYP2C9 inh 74
CC1(C)CC(=O)C(/C=N/c2ncccc2C(=O)O)=C(O)C1	none
O=C(NCc1ccccc1)C1CCN(S(=O)(=O)N2CCCCCC2)CC1	none (no result: CYP2C19 inh, CYP2C9 inh, CYP2C19 activ, CYP2C9 activ)
COC(=O)CSc1nc(NC(C)C)nc(N2CCOCC2)n1	CYP2C19 inh 50
O=C(N1CCCCC1)C12CC3CC(C1)CC(C(=O)N1CCCCC1)(C3)C2	CYP2C19 inh 66.2, CYP2C9 inh 64.2
CCCC(=O)NCc1nc2ccccc2n1C	none
O=C(O)CNc1nc(Cl)ccc1[N+](=O)[O-]	none
COC(=O)c1ccccc1NC(=O)/C=C/c1cc(OC)c(OC)c(OC)c1	none
CC(=O)Nc1nc(C2COc3ccccc3O2)cs1 (centres undefined)	none
O=S(=O)(Nc1ccc2c(c1)nc1n2CCN(Cc2ccccc2)C1)c1ccccc1	none (no result: CYP2C19 inh, CYP2C9 inh, CYP2C19 activ, CYP2C9 activ)
Cc1cc(C)c2cc(CN(CCO)C(c3nnnn3Cc3ccc(F)cc3)C(C)C)c(=O)[nH]c2c1 (centres undefined)	CYP2C19 inh 75.7, CYP2C9 inh 92.6 (no result: Pyk2 oligo antag)
Cc1nc2cc(N3CCCCC3)c(NC(=O)c3ccncc3)cc2c(=O)n1Cc1ccccc1	CYP2C9 inh 81
S=C(NCCC(c1ccccc1)c1ccccc1)Nc1ccccc1Cl	CYP2C19 inh 55.4, CYP2C9 inh 66.4
CCCNS(=O)(=O)c1cccc(C(=O)NC2CCCc3ccccc32)c1 (centres undefined)	CYP2C19 inh 78, CYP2C9 inh 89
CCOC(=O)c1c(NC(=O)CSc2nnnn2-c2ccc(OC)cc2)sc(C)c1C	none
CCOC(=O)c1cnc(SCc2nc(N)nc(Nc3ccccc3OC)n2)nc1N	CYP2C9 inh 59.7 (no result: Cav3 T inh, Pyk2 oligo antag)
COc1cccc(NC(=O)COC(=O)c2ccco2)c1	none (no result: CYP2C19 inh, CYP2C9 inh, CYP2C19 activ, CYP2C9 activ)
Cc1ccccc1C(=O)Oc1ccc(Sc2ccc(O)cc2)cc1	none (no result: Cav3 T inh, Pyk2 oligo antag)
O=C(COC(=O)c1cccs1)c1ccc2ccccc2c1	none (no result: CYP2C19 inh, CYP2C9 inh, CYP2C19 activ, CYP2C9 activ)
CCn1c(=O)n(CC(=O)NCc2ccco2)c(=O)c2ccccc21	none (no result: Cav3 T inh)
O=C(Cn1nnc(-c2ccncc2)n1)NCCc1ccccc1	CYP2C19 inh 72.6, CYP2C9 inh 72.1
c1ccc(Cn2nnnc2C(c2cccnc2)N2CCN(c3ccccc3)CC2)cc1 (centres undefined)	none
CC1CC(C)CN(C(=O)CSc2nnc(-c3ccc(Cl)s3)o2)C1 (centres undefined)	Cav3 T inh -3.4 (no result: Pyk2 oligo antag)
CCOC(=O)/C(C#N)=C(\N)C(C)C(=O)Nc1ccccn1 (centres undefined)	none (no result: Cav3 T inh)
O=C1CCc2cc(S(=O)(=O)N3CCCC3C(=O)NC3CCCCCCC3)ccc2N1 (centres undefined)	CYP2C9 inh 81 (no result: Pyk2 oligo antag)
COc1ccc(OC)c(N(CC(=O)Nc2ccc3c(c2)OCCO3)S(C)(=O)=O)c1	CYP2C19 inh 63.7, CYP2C9 inh 75.9
CCn1cnc2cc(NCc3nc4ccccc4n3C)ccc21	CYP2C19 inh 92.6
CC(=O)c1ccc(NC(=S)N2C(C)CCCC2C)cc1 (centres undefined)	none (no result: Pyk2 oligo antag)
CCC(C)(C)NC(=O)CN(C(=O)CCC(=O)Nc1ccccn1)c1ccc(F)c(Cl)c1	CYP2C19 inh 84.9, CYP2C9 inh 74.9
COc1ccc(-c2cc3ccccc3n2CC(O)CN2CCOCC2)cc1 (centres undefined)	CYP2C19 inh 95.2, CYP2C9 inh 63.1
CCCn1c(CNc2ccc(Br)cc2)nc2ccccc21	CYP2C19 inh 98.0, CYP2C9 inh 92.4, Cav3 T inh -5.28 (no result: Pyk2 oligo antag)
CCOC(=O)CN1C(=O)COc2ccc(Cl)cc21	none
O=C(Cc1ccccc1)N1CCCC1c1ccccc1 (centres undefined)	CYP2C19 inh 79
Cc1cc(-c2nnco2)c(C)n1-c1ccc(F)cc1	CYP2C19 inh 58
